Only some compounds are listed: those with a hit (about 1.1% of all), similar ones and a draw of the others.
TRPV1 ag = HTS Assay for Compounds that Act as Agonists of the Vanilloid Receptor 1; Transient receptor potential cation channel subfamily V member 1 (Homo sapiens), Q8NER1; TRPV1-expressing cells, Fluo-8 calcium influx, agonist mode; activation, % at 8.33 µM; 0.19% of 320,000 active; in the data active = activation above about 80%; inconclusive = between about 30% and that limit; note: 0% is about no effect
Target sequence (Q8NER1 whole entry, looked up): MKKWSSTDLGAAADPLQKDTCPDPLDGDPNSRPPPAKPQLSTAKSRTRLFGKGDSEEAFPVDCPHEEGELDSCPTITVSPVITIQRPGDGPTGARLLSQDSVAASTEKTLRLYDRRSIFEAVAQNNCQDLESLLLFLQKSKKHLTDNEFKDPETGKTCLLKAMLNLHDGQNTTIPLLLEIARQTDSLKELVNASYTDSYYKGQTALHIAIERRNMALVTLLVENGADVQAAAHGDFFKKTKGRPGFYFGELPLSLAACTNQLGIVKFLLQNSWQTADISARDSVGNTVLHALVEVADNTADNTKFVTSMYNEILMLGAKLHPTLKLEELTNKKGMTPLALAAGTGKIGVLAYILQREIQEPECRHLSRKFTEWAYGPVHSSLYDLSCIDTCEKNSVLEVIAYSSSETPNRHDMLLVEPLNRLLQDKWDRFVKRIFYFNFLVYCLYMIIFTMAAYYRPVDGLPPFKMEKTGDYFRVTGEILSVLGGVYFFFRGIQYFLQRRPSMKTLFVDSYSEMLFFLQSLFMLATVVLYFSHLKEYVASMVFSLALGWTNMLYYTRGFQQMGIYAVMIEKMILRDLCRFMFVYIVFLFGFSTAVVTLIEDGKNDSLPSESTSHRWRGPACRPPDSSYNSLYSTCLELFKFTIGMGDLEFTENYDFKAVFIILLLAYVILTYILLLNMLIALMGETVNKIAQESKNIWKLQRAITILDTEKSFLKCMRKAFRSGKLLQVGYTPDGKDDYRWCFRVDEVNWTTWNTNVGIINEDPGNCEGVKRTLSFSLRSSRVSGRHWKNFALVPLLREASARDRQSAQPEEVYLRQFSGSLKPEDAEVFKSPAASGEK
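Fluo-8 calcium influx in TRPV1-expressing cells, kinetic read (ex 480/em 520 nm). Compound added and read 3 min for agonist activity, followed by capsaicin at EC20 final and 2 min further read for enhancement.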
TRPV1 PAM = HTS Assay for Compounds that Act as Potentiators of the Vanilloid Receptor 1; TRPV1-expressing cells, Fluo-8 calcium influx, capsaicin EC20 potentiation; potentiation, % at 8.33 µM; Transient receptor potential cation channel subfamily V member 1 (Homo sapiens), Q8NER1; 0.02% of 320,000 active; in the data active = potentiation above about 80%; inconclusive = between about 30% and that limit; note: 0% is about no effect
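Fluo-8 calcium influx in TRPV1-expressing cells, kinetic read (ex 480/em 520 nm). Compound added and read 3 min for agonist activity, followed by capsaicin at EC20 final and 2 min further read for enhancement.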
gsp agonist = qHTS for Agonist of gsp, the Etiologic Mutation Responsible for Fibrous Dysplasia/McCune-Albright Syndrome: qHTS. Potency, µM (doses to about 76.9 µM), inactives show top-dose activation (cAMP increase), usual class: activators. AID 624287, 2012. 0.13% of 340,000 active. gsp mutant cells, cAMP HTRF, 30 min; active = well fitted activation curve with a large enough effect; inconclusive = small, poorly fitted or top-dose-only effect, or another doubt; inactive = no such curve, though single readings can be large or run the other way; cell line not stated here;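 note: phosphodiesterase inhibitor Ro 20-1724 added with compounds to block cAMP breakdown; potency is the fitted concentration of half-maximal effect; nearly all actives have a fitted effect of over 60% in size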
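Cells in DMEM/10% FBS with G418 were pretreated with compounds in DMSO plus […] (300 uM stock) for 30 min at 37C. cAMP was measured by HTRF (cAMP-d2 plus anti-cAMP antibody-K) after 30 min at room temperature.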
gsp antagonist = qHTS for Antagonists of gsp, the Etiologic Mutation Responsible for Fibrous Dysplasia/McCune-Albright Syndrome: qHTS | gsp-mutant cells, cAMP HTRF, 30 min | Potency, µM (highest dose often 76.9 µM), inactives show at the top dose activity change, negative = inhibition, actives largely listed as inhibitors | 0.4% of 340,000 active | AID 624288, 2012; calls by dose curve; cell line not stated here;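 note: intracellular cAMP measured with PDE inhibitor Ro 20-1724 present during compound exposure; potency is the fitted concentration of half-maximal effect; % is set by controls: 0 for no effect and ±100 for the full control effect; nearly all actives have a fitted effect of over 65% in size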
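Cells, 2000/well, grown 16–24 h in DMEM 10% FBS with 0.5 mg/ml G418, then compounds plus […] (300 uM addition stock), 30 min at 37C. cAMP read by HTRF (cAMP-d2 and anti-cAMP antibody-K in lysis buffer) after 30 min RT.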
RXFP1 antag = qHTS Assay for Antagonists of the Relaxin Receptor RXFP1; Relaxin receptor 1 (Homo sapiens), Q9HBX9; HEK293-RXFP1, relaxin-stimulated cAMP HTRF, 30 min; active compounds read low; activity change, negative = inhibition, % at 57.5 µM; 0.59% of 350,000 active; AID 1259400, 2018;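 active = activity change of -60% or lower, but not beyond a set lower limit; inconclusive = change between -60% and -40%, or beyond the set limit; inactive = change above -40%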; note: % is set by controls: 0 for no effect and ±100 for the full control effect
RXFP1 agonist = qHTS Assay for Agonists of the Relaxin Receptor RXFP1. Potency, µM (top dose mostly 57.5 µM), inactives show at the highest dose activation, most hits filed as activators. Relaxin receptor 1 (Homo sapiens), Q9HBX9. 0.3% of 370,000 active. HEK293T-RXFP1 cAMP TR-FRET, 30 min; response scale: percent of porcine relaxin response, buffer zero; active = well fitted activation curve with a large enough effect; inconclusive = small, poorly fitted or top-dose-only effect; note: potency is the fitted concentration of half-maximal effect; % is set by controls: 0 for no effect and ±100 for the full control effect; nearly all actives have a fitted effect of over 60% in size
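HEK293 cells stably expressing RXFP1, treated 30 min at 37C with compounds plus PDE4 inhibitor Ro 20174; cAMP measured by HTRF TR-FRET. Normalized to buffer and 29 nM porcine relaxin; EC50 by Hill fit.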
The depositor's hits bear a star; ? = inconclusive; . = not tested or not shown; [ ] = another dose, or the depositor's remark.

SMILES	TRPV1 ag	TRPV1 PAM	gsp agonist	gsp antagonist	RXFP1 antag	RXFP1 agonist
CCOCc1nc(N)nc(N)c1-c1cccc(Cl)c1	.	.	19%	.	-5	.
CCOc1ccc(NC(=O)CSc2ccc3nnc(-c4cccnc4)n3n2)cc1	-7	-9	?	15%	11	25µM*
CC(C)c1ccc(NCCC(=O)c2cccs2)cc1	90*	0	-4%	1%	-8	1%
CCN(CC(=O)NC1CCCC1)S(=O)(=O)c1ccc(Br)cc1	25	-13	7%	-6%	7	2%
O=C(NNCc1ccccc1)c1ccccc1	.	.	-12%	8%	2	.
N=c1c2ccccc2nnn1-c1cccc(C(F)(F)F)c1	?	-27	?	4%	-4	1%
Cc1nc(Nc2ccc(Cl)cc2)c2oc3ccccc3c2n1	5	1	8%[15.4 µM]	-17%	-21	8%
COc1cccc(Nc2nc(C)nc3c2oc2ccccc23)c1	80*	-6	1%	-6%	-8	2%
O=C(/C(=C\c1ccccc1)c1nc2ccccc2[nH]1)c1ccc(Cl)cc1	16	6	-1%	-8%	-28	0%
Cc1ccc(CCNC(=O)CCCn2c(=O)c3ccccc3n(Cc3ccccc3C#N)c2=O)cc1	.	.	.	.	.	1%
O=C(Nc1ccc(F)cc1)/C(Cl)=C/c1ccccc1	83*	-1	-13%[15.4 µM]	.	-9	0%
CCC(C)(C)c1ccc(OCC(=O)Nc2ccncc2)cc1	90*	-7	4%[15.4 µM]	-13%	-32	2%
N#C/C(=C\c1c(N2CCC(C(N)=O)CC2)nc2ccccn2c1=O)C(=O)NC1CCCCC1	2	-10	?	-2%	12	?
Cc1ccc(CNc2nc3ccc(Cl)cc3n3nnnc23)cc1	.	.	.	.	-3	29%
COc1ccc(N(CC(=O)NCCOc2ccccc2)S(=O)(=O)c2ccc(C)cc2)cc1	9	1	14%	-14%	-62*	-2%
O=C(Nc1ccc(F)cc1)c1ccc2ncsc2c1	93*	-19	9%	0%	8	5%
O=P(Cc1cccc2ccccc12)(c1ccccc1)c1ccccc1	.	.	2%	-14%	-21	.
O=C(Nc1ccc2c3c(cccc13)CC2)c1ccc(Br)o1	85*	-7	1%	-2%	.	0%
C=CCc1cc(Cl)ccc1OCCCNC(C)CC (stereo not given)	1	7	-24%	14%	-63*	-1%
CCC(CC)C(=O)Nc1nnc(SCC(=O)NC(C)(C)C)s1	3	-4	?	4%	6	-1%
